In PubChem BioAssay AID2314 (National Center for Advancing Translational Sciences (NCATS), 2010):
Values joined by “and” are separate entries in the source; they are usually repeats but may differ in a detail not shown here. Equal entries are not always repeated. About 37,000 (12%) of roughly 300,000 compounds were called active. What follows is part of a selection rich in actives, with near analogues and random picks from the rest. A number with no mark means an inactive call. Cut-off read from the data, not from the text of the source: active = max response mostly above about 13% (no sharp cut-off); inactive = mostly below about 14%.

assay: Cycloheximide Counterscreen for Small Molecule Inhibitors of Shiga Toxin; settings: cell reporter, cycloheximide protein synthesis inhibition counterscreen; hits give high values; note: read at 38.3 µM for the half of the compounds with a filed dose; 0% is about no effect

Row | Structure (SMILES) | max response
1 | CCOCC(=O)Nc1sc2c(c1C(=O)OCC)CCCC2 | -2.31%
2 | CCN1CCN(c2ccc(NC(=O)c3cnccn3)cc2)CC1 | 26% (active)
3 | COc1ccc(SCCN2CCN(CC(C)C)CCC2=O)cc1 | 4.3% and 7.92%
4 | COC(=O)Cc1[nH]n(-c2nc3ccccc3s2)c(=O)c1C(C)=Nc1ccc(OC)cc1 | 38.2% (active)
5 | NS(=O)(=O)c1ccc(CCNS(=O)(=O)c2cccc3cccnc23)cc1 | -5.53%
6 | c1ccc(-n2ncc3c2ncn2c(C4CCCCC4)nnc32)cc1 | -1.23%
7 | Cc1nc2nc(CSc3nc4ccccc4s3)cc(=O)n2[nH]1 | -7.38%
8 | O=C(COC(=O)c1ccc2c(c1)OCCO2)NCc1ccccc1 | 10.5%
9 | O=C(Nc1ccccc1)c1ccc2c(c1)OCCCO2 | 41.3% (active)
10 | CC1(C)CC(CC(=O)O)C(=O)O1 (centres undefined) | -0.893%
11 | CCN(CC)S(=O)(=O)c1ccc(NC(=O)CN(c2cccc(F)c2)S(C)(=O)=O)cc1 | -1.18%
12 | CSc1c(SCc2ccccc2)cnn(Cc2ccccc2)c1=O | 5.89%
13 | O=C(NC1CCCCCC1)c1cccnc1Sc1ccc(Cl)cc1 | -2.31%
14 | Cc1ccc(SCCN2C(=O)NC(C)(C)C2=O)cc1 | -0.406%
15 | Cc1cccc(/C=N/NC(=O)CNc2cccc3ccccc23)n1 | 45.5% (active)
16 | Fc1ccccc1CNC(=S)Nc1ccc(Cl)cc1 | 6.56%
17 | Cc1ccc(CSCCNC(=O)CN(c2ccc(F)cc2)S(C)(=O)=O)cc1 | -2.68%
18 | NNC(=O)CNC(c1ccccc1)c1cc(Cl)ccc1NC(=O)c1ccccc1 (centres undefined) | -3.14%
19 | CCn1c(SCC(=O)N/N=C/c2ccncc2)nc2ccccc21 | -1.38%
20 | CC(=O)c1c(C)n(-c2ccc(C)cc2)c2ccc(O)cc12 | -2.22%

Row | Structure (SMILES) | max response
21 | OC(CNCCc1ccc(Cl)cc1Cl)COc1ccccc1 (centres undefined) | -1.8%
22 | O=C(COC(=O)c1ccc(NS(=O)(=O)c2cccs2)cc1O)Nc1ccc(F)cc1 | 0.935%
23 | CCCCOc1ccc(C(=O)NCc2ccco2)cc1 | 27.4% (active)
24 | Cc1c(Cl)cccc1NC(=O)Nc1ccc(C(=O)N2CCCC2)cc1 | -1.9%
25 | CCCc1nnc(NC(=O)CCC(=O)N2CCN(S(=O)(=O)c3ccc(OC)cc3)CC2)s1 | -3.02%
26 | Cc1c(-c2ccccc2)n[nH]c1C(=O)N=Nc1c(O)[nH]c2ccccc12 | 8.32%
27 | COc1ccccc1CN1CC(C(=O)NCCc2cn[nH]c2)CCC1=O (centres undefined) | 12.3% (active)
28 | CCOC(=O)c1nc(Nc2ccc(C(=O)OC)cc2)c2ccccc2n1 | 9.36%
29 | O=Cc1c(N2CCN(c3cccc(Cl)c3)CC2)nc2ccccn2c1=O | 3.1%
30 | O=C(NCc1ccc(F)cc1)C1CCN(C(=O)Nc2ccc(F)cc2)CC1 | -0.971%
31 | N#C/C=C1\Sc2ccccc2C(=O)N1CC(=O)N1CCN(S(=O)(=O)c2ccccc2)CC1 | 27.7% (active)
32 | CCc1ccc(OCC(O)CN2CCN(CCO)CC2)cc1 (centres undefined) | -1.22%
33 | Cc1ccc(NC(=O)C2CC2c2ccccc2)cc1 (centres undefined) | 28.4% (active)
34 | O=C(CN(Cc1ccc(Br)cc1)S(=O)(=O)c1ccccc1)NCc1ccncc1 | -2.43%
35 | CC1=CC(C)(C)NC(=S)N1c1ccccc1 | -0.571%
36 | Nc1nc(SCC(=O)N2CCN(S(=O)(=O)c3ccc(Cl)cc3)CC2)n[nH]1 | 6.07%
37 | COc1ccc(Cn2c(=S)[nH]c3cc(C(=O)NCCCN4CCOCC4)ccc3c2=O)cc1 | -1.29%
38 | COc1cc2ccccc2cc1C(=O)Nc1ccc(NC(=O)c2cccs2)cc1 | -2.59%
39 | O=C(COc1ccc2c(C(F)(F)F)cc(=O)oc2c1)Nc1ccc2c(c1)OCCO2 | 5.22%
40 | CC(=O)NCC(=O)NC1CCCc2c1cnn2-c1ccccc1F (centres undefined) | 5.35%

Row | Structure (SMILES) | max response
41 | COc1ccc2c(CC(=O)N3CCc4cc(OC)c(OC)cc4C3)coc2c1 | -5.51%
42 | Cc1ccn2c(c1)nc(=O)c1cc(S(=O)(=O)N3CCC(C)CC3)ccc12 | -3.62%
43 | COc1ccc(NC(=S)NCCNC(C)=O)cc1 | 0.644%
44 | O=c1cc(-c2ccc(O)cc2)oc2c(-c3cc(-c4cc(=O)c5c(O)cc(O)cc5o4)ccc3O)c(O)ccc12 | -11.1%
45 | COCCNC(=O)C1CCN(C(=O)C2CC(=O)N(c3ccc(C)cc3)C2)CC1 (centres undefined) | 1.44%
46 | CN(C)Cc1c(C#N)c2ccccc2n1C | -3.13%
47 | Cc1ccn(CCC(=O)N2c3ccccc3CC2C)n1 (centres undefined) | -3.05%
48 | CC(=O)Nc1ccc(C(=O)OCC(=O)Nc2ccc([N+](=O)[O-])cc2C(F)(F)F)cc1 | -3.83%
49 | CCOc1cc(/C=C2/N=C(c3ccc(C(C)(C)C)cc3)OC2=O)cc(Cl)c1OS(C)(=O)=O | -4.6%
50 | COc1ccccc1C(=O)Nc1nc2nc(-c3ccccc3)cc(=O)n2[nH]1 | 9.7%
51 | Cc1nn2c(c1-c1ccccc1)N=C(c1ccco1)CC2c1ccccc1 (centres undefined) | 20.9% (active)
52 | Cn1c(CO)cnc1SCc1ccccc1 | 21.1% (active)
53 | COCCCNC(=S)N1CCCC(c2nc3cc(C)c(C)cc3[nH]2)C1 (centres undefined) | 13.5%
54 | Nc1c(Cl)cc(-c2csc(N3CCCC3c3nc4cc(Cl)c(Cl)cc4n3CCOCCO)n2)cc1Cl (centres undefined) | 2.13%
55 | O=C(Cc1c[nH]c2ccccc12)OCCOC(=O)Cc1c[nH]c2ccccc12 | -4.53%
56 | COC(=O)c1c(C)[nH]c(C(=O)NCCc2ccc(S(N)(=O)=O)cc2)c1C | -10.2%
57 | CCCCNC(=O)C1(O)c2ccccc2NC(=O)N1c1ccc(Cl)cc1 (centres undefined) | 7.78%
58 | COc1ccc(/C=C/c2nnc(NC(=O)C(C)C)s2)cc1 | 13.9% (active)
59 | Cc1ccc(Cl)cc1NC(=O)COC(=O)CC(C)(C)C | -0.256%
